Residual activity data for 1 molecule are collected here from ChEMBL document CHEMBL2218924, “A broad activity screen in support of a chemogenomic map for kinase signalling research and drug discovery” (Biochem J, 2013).

For assay [1], the target named is T1, Ephrin type-A receptor 3 (Homo sapiens) (UniProt P29320).
T1 sequence (whole entry): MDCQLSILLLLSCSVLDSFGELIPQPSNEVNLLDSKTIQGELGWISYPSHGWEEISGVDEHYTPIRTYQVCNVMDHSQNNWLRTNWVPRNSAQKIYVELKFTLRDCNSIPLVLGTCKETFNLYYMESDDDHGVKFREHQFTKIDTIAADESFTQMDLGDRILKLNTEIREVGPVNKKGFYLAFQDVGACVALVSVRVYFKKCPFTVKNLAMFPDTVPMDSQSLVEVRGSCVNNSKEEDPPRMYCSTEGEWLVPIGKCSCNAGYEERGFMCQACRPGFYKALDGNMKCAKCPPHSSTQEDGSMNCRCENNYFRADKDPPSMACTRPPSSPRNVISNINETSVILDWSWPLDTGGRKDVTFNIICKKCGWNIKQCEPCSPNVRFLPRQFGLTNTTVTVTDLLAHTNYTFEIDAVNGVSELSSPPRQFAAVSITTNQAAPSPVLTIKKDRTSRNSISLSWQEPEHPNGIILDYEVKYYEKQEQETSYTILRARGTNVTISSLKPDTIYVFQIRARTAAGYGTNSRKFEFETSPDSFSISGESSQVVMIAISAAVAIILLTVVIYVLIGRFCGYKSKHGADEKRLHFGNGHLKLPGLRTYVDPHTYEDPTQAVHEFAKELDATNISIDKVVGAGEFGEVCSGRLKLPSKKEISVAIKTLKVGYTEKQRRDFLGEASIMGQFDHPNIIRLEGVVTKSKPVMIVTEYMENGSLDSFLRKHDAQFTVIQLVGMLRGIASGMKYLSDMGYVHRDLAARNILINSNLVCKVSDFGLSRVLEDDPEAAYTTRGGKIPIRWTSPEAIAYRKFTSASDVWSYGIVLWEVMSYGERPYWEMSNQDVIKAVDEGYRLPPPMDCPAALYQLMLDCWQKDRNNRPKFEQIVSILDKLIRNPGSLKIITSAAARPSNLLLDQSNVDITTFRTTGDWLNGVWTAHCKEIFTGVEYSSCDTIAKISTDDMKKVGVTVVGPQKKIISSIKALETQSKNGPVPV
The note with it: at 10 µM.

Assay [2] deals with Ephrin type-A receptor 4 (Homo sapiens) (UniProt P54764). To be noted: at 1 µM.
Assay [3] shares this target. The note with it: at 10 µM.
For assay [4], the target named is Ephrin type-A receptor 5 (Homo sapiens) (UniProt P54756). The note with it: at 1 µM.
Assay [5] has the same target. The note with it: at 10 µM.
In assay [6] the target is Ephrin type-A receptor 7 (Homo sapiens) (UniProt Q15375). To be noted: at 1 µM.
The target is the same in assay [7]. To be noted: at 10 µM.
The target of assay [8] is T2, Ephrin type-A receptor 8 (Homo sapiens) (UniProt P29322).
T2 sequence (whole entry): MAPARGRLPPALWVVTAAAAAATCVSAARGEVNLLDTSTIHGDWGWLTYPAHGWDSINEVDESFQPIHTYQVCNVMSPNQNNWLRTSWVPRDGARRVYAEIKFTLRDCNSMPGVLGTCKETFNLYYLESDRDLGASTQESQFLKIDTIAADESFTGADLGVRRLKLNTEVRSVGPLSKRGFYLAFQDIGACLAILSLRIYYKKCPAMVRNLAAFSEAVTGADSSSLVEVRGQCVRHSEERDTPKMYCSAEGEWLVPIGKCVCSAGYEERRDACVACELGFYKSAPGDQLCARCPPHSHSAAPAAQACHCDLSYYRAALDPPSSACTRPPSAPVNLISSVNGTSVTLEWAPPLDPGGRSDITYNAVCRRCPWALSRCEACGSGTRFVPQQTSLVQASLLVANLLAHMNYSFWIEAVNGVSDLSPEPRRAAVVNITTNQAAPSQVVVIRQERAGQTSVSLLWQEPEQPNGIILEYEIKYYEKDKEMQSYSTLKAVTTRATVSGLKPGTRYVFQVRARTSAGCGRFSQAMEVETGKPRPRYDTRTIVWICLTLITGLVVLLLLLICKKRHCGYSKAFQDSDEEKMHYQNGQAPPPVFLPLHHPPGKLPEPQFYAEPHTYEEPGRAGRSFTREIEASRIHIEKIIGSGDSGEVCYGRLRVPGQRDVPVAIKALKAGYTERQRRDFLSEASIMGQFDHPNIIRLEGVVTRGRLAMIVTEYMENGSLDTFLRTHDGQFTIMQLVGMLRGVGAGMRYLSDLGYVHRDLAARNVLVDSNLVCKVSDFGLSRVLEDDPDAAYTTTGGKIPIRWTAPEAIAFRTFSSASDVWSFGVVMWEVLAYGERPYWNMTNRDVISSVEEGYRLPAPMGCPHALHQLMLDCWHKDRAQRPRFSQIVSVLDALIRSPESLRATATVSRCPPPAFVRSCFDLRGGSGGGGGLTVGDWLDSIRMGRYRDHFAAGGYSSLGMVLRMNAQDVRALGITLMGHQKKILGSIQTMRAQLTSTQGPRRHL
To be noted: at 1 µM.

The target in assay [9] is T2, Ephrin type-A receptor 8 (Homo sapiens). To be noted: at 10 µM.
Assay [10] has as its target T3, Ephrin type-B receptor 1 (Homo sapiens) (UniProt P54762).
T3 sequence (whole entry): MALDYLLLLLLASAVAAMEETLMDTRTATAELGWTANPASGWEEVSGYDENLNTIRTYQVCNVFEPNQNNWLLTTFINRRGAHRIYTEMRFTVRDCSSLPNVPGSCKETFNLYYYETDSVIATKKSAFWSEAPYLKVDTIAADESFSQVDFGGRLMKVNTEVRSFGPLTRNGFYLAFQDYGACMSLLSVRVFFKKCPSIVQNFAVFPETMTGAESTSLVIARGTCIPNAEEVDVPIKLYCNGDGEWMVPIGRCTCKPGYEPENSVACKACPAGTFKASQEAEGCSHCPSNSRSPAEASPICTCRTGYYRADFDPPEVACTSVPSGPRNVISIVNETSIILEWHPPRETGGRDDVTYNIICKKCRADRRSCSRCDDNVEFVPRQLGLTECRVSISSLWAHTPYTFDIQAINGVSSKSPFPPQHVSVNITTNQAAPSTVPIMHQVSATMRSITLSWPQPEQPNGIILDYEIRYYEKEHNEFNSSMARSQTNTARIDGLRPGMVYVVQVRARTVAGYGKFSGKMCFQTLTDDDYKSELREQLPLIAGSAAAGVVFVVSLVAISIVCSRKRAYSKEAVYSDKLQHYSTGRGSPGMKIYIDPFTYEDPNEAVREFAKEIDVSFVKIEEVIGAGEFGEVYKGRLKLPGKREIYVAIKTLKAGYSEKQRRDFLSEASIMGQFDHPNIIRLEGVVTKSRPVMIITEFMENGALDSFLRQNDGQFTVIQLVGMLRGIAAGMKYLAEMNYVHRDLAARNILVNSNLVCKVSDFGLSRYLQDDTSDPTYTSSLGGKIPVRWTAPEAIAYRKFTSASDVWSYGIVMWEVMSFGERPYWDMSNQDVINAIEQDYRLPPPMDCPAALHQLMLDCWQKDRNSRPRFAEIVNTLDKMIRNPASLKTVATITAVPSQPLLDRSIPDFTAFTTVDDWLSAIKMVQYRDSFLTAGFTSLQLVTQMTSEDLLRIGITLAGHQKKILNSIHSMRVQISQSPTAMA
The note with it: at 1 µM.

Chain of Ephrin type-A receptor 4 (Homo sapiens) (P54764 whole entry): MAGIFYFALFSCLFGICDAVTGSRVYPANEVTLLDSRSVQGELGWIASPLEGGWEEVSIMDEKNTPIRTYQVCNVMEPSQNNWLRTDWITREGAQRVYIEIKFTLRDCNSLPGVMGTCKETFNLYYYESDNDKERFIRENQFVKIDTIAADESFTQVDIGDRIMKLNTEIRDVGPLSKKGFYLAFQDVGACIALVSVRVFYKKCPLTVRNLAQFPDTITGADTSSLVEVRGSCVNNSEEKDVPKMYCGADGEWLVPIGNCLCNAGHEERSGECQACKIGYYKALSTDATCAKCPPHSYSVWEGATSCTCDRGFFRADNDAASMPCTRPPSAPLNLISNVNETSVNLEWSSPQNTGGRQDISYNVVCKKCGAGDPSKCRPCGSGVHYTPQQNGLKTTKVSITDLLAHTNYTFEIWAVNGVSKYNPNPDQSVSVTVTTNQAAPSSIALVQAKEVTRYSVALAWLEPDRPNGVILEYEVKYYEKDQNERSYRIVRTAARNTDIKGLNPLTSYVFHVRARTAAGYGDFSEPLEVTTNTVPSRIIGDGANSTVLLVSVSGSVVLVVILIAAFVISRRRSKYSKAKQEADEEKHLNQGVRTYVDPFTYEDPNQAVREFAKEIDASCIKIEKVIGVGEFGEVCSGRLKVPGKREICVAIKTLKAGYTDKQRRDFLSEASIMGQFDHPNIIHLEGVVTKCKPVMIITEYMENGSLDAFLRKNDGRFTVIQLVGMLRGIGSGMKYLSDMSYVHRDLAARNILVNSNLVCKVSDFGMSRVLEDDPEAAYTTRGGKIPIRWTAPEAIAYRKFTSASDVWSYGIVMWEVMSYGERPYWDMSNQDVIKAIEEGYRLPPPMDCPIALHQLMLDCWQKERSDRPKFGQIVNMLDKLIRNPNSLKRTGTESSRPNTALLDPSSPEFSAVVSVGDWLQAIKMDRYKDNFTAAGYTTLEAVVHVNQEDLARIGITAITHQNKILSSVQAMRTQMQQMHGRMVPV
Chain of Ephrin type-A receptor 7 (Homo sapiens) (Q15375 28-998 limits assumed): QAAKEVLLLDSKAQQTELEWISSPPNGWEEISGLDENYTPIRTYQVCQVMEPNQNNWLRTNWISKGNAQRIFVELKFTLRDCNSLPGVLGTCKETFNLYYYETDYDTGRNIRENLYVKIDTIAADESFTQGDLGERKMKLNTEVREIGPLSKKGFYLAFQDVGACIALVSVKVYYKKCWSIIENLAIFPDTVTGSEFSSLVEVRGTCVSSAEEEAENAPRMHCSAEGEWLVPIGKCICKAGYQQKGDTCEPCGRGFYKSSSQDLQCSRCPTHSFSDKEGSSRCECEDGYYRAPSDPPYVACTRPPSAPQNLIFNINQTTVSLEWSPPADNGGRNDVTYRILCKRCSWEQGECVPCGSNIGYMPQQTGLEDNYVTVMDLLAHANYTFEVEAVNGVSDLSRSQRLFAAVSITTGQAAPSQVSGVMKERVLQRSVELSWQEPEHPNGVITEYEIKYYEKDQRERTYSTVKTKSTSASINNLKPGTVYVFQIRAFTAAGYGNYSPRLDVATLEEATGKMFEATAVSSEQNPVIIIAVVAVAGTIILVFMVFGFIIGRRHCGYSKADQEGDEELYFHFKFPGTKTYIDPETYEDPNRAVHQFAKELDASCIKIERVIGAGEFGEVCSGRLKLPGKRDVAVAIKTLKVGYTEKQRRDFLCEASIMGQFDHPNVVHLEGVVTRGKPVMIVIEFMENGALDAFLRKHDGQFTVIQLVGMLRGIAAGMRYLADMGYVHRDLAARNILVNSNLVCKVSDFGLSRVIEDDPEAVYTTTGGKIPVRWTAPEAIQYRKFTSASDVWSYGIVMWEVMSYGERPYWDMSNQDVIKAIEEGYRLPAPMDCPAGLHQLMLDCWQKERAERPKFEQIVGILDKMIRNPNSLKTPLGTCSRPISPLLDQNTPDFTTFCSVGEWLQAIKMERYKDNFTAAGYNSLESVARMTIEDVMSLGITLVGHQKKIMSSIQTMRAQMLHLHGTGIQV
Chain of Ephrin type-A receptor 5 (Homo sapiens) (P54756 whole entry): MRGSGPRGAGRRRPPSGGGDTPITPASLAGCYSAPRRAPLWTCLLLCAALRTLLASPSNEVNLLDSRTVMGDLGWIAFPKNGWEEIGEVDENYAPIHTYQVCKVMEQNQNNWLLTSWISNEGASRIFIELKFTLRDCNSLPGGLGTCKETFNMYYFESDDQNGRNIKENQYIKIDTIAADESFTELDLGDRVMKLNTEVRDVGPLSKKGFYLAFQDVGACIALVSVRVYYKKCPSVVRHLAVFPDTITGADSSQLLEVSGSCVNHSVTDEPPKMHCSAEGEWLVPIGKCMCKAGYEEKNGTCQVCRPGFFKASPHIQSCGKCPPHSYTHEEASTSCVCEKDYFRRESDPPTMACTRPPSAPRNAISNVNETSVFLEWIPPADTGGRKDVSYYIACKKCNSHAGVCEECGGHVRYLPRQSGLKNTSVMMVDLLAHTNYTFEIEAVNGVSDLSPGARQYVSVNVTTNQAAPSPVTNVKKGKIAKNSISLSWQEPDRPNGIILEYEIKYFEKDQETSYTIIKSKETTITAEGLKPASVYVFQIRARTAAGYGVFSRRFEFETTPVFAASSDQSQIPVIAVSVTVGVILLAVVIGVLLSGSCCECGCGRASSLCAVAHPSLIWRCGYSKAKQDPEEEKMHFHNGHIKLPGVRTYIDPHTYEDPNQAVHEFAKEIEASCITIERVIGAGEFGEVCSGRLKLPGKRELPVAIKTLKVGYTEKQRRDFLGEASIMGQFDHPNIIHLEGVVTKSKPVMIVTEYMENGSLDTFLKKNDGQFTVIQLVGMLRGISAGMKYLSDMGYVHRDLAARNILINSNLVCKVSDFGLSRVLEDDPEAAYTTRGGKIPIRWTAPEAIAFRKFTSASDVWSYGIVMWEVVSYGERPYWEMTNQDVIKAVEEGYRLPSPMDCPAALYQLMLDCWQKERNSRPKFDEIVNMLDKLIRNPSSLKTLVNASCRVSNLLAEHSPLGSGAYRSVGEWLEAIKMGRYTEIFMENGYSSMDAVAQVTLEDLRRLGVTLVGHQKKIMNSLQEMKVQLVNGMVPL

As a reminder, the residual activity is the signal under treatment as a percentage of the control signal. On to `Ic1cccc(CSc2nnc(-c3ccncc3)o2)c1`, for which the residual activity was determined as 83% in [1]; 104% in assay [2]; 103% in [3]; 106% in assay [4]; 99% in assay [5]; 88% in [6]. Further, the residual activity was determined as 81% in assay [7], 89% in assay [8], 87% in [9] and 95% in assay [10].
